Screening results deposited in PubChem BioAssay by National Center for Advancing Translational Sciences (NCATS).
HCMV inh: blocks human cytomegalovirus replication; AID 1259415; 410,000 compounds, 4.5% hits; HFF cells, HCMV-luciferase reporter, 72 h; stronger effect = lower value; activity change, negative = inhibition, % at 57.5 µM; in the data active = activity change below about -60%; inconclusive = no clear call, values can overlap the other calls; inactive = above about -39%
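Human foreskin fibroblasts infected with luciferase-reporter HCMV at MOI 1 PFU/cell, compounds at two doses. Luciferase measured 72 h post infection; normalized to buffer-only basal and Salinomycin (10uM) controls.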
Pf growth 48h: inhibits P. falciparum growth in the first generation, 48 h | P. falciparum luciferase growth in erythrocytes, 48 h | Potency, µM (doses to about 28.7 µM), actives largely listed as inhibitors | 310,000 compounds, 5.9% hits
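Read-out is firefly luciferase luminescence from an integrated reporter in P. falciparum, so falling signal marks reduced parasite growth. Infected erythrocytes were at 2% hematocrit and 0.1% parasitemia (final) in Albumax-supplemented RPMI 1640.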
HCV inh: inhibitors of hepatitis C virus infection. Huh7.5.1 HCVcc-Cre infection, luciferase reporter, 44 h. 340,000 compounds, 3.4% hits. Potency, µM (doses to about 41.8 µM), most hits filed as inhibitors
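Infectious HCVcc-Cre (~0.5 moi) was added to cells just after compound, with cells seeded 4 h earlier at 1,000 per well. Luciferase activity after 44 h culture reported infection; substrate was incubated 15 min at room temperature before reading.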
Pf growth 96h: P. falciparum growth inhibition at 96 hours | P. falciparum luciferase reporter growth, 96 h | Potency, µM (highest dose often 28.7 µM), actives largely listed as inhibitors | 320,000 compounds, 6.9% hits
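Two-generation exposure (96 h) targets delayed-death phenotype. Reporter parasites carrying integrated firefly luciferase, in red cells at 2% hematocrit and 0.05% parasitemia final, kept at 37 C, 5% CO2; luminescence loss indicates inhibition.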
Of the large screens only hits and unclear results are named; the others gave an inactive call. In the library only some 13% were active in any assay of this set; here they are far more common. Unless noted, calls come from the whole dose curve; as a rule, active = well fitted inhibition curve with a large enough effect; inconclusive = small, poorly fitted or top-dose-only effect, or another doubt; inactive = no such curve, though single readings can be large or run the other way.

Cc1cnc(NC(=O)CSc2ccc(Cl)cc2)s1	none
Cc1cc(C)cc(OCCSc2nc3ccc(NC(=O)COc4ccccc4)cc3s2)c1	none (no result: Pf growth 48h, HCV inh, Pf growth 96h)
CCOc1ccc(NC(=O)Cn2nc(-c3ccncc3)ccc2=O)cc1	none (no result: Pf growth 48h, HCV inh, Pf growth 96h)
CC(C)n1cc(CN2CCCC(C(=O)Nc3ccccc3Oc3cccnc3)C2)cn1 (configuration not stated)	none
CCOC(=O)N1CCN(c2ccc(S(=O)(=O)N3CCOCC3)cc2[N+](=O)[O-])CC1	Pf growth 48h inconclusive, Pf growth 96h inconclusive
Cc1ccc(-c2nc(CCNC(=O)C(=O)Nc3ccc(C)c(Cl)c3)cs2)cc1	none (no result: Pf growth 48h, HCV inh, Pf growth 96h)
CC1(C(=O)Nc2nccs2)CCN1C(=O)CC(c1ccccc1)c1ccccc1 (configuration not stated)	HCMV inh -102.0 (no result: Pf growth 48h, HCV inh, Pf growth 96h)
Cn1c(=O)c(=O)n(C)c2cc(S(=O)(=O)Nc3ccc4c(c3)OCCO4)ccc21	HCMV inh -76.2, Pf growth 48h 3.29µM
CCOC(=O)c1cccc(NC(=O)c2cc(S(=O)(=O)N3CCCC3)cn2C)c1	none (no result: Pf growth 48h, HCV inh, Pf growth 96h)
O=C(Nc1ccccc1)c1ccc(NCCN2C(=O)CCC2=O)c([N+](=O)[O-])c1	none
COc1cc(/C=N/NC(=O)c2ccc(O)cc2)ccc1OCC(=O)Nc1cccc([N+](=O)[O-])c1	HCV inh inconclusive, Pf growth 96h 10.4µM
CCCCOCC1CN(CCCC)S(=O)(=O)c2c(cccc2Sc2ccc(SC)cc2)O1 (configuration not stated)	none (no result: Pf growth 48h, HCV inh, Pf growth 96h)
CCCCC(=O)Nc1ccc(NC(=O)c2ccco2)cn1	none
COC(=O)c1c(NC(=O)c2nc3ccccc3s2)sc2c1CCN(C(C)=O)C2	Pf growth 96h 10.4µM (no result: HCMV inh, Pf growth 48h)
COc1ccc(C(=O)OCC(=O)c2c[nH]c3ccccc23)c(OC)c1	HCV inh inconclusive (no result: Pf growth 48h, Pf growth 96h)
COc1ccc(CNC(=O)c2ccc(CS(=O)Cc3cccc(Cl)c3)o2)cc1 (configuration not stated)	Pf growth 96h inconclusive
Cc1ccc(N2C(=O)CCSC23C(=O)N(Cc2ccc(F)cc2)c2ccccc23)cc1 (configuration not stated)	none (no result: Pf growth 48h, HCV inh, Pf growth 96h)
Cc1cccc(CSc2ccc3nnc(CCNS(=O)(=O)c4ccccc4)n3n2)c1	none (no result: Pf growth 48h, HCV inh, Pf growth 96h)
Cc1ccc(C(=O)N2NC(c3ccccc3F)C3C(=O)N(c4cccc(C)c4)C(=O)C32)cc1 (configuration not stated)	Pf growth 96h 2.1µM
CCCc1cc(NC(=O)COC(=O)c2ccc(O)cc2O)n(-c2ccccc2)n1	HCV inh 11.2µM (no result: Pf growth 48h, Pf growth 96h)
CCOC(=O)N1CCC(N2CCN(S(=O)(=O)c3ccc([N+](=O)[O-])cc3)CC2)CC1	Pf growth 48h 2.1µM, HCV inh inconclusive, Pf growth 96h inconclusive
NC(N)=NCCCC(NC(=O)c1ccccc1)C(=O)Nc1ccc2ccccc2c1 (configuration not stated)	Pf growth 48h inconclusive, HCV inh inconclusive, Pf growth 96h 10.4µM
O=C(CSc1cccc[n+]1[O-])c1cc(Cl)ccc1Cl	Pf growth 48h inconclusive, HCV inh inconclusive, Pf growth 96h 0.828µM
O=c1cc(N2CCN(Cc3ccccc3)CC2)[nH]c(=O)n1Cc1ccc(F)cc1	Pf growth 96h 3.7µM
Cc1cc(NS(=O)(=O)c2ccc(NC(=O)c3c(F)c(F)c(F)c(F)c3F)cc2)nc(C)n1	HCMV inh inconclusive, Pf growth 96h inconclusive
Cc1cccc(C)c1-n1c(C)cc(/C=C2\NC(=O)NC2=O)c1C	Pf growth 48h 12µM, Pf growth 96h 12µM
CCOC(=O)Cn1c(=O)n(C2CCCCC2)c2nc(-c3ccc(CC)cc3)nc(C(N)=O)c21	none (no result: Pf growth 48h, HCV inh, Pf growth 96h)
CNC(=O)C1CCC(Cn2c(=O)c3sccc3n(CC(=O)Nc3cc(C)cc(C)c3)c2=O)CC1 (configuration not stated)	none (no result: Pf growth 48h, HCV inh, Pf growth 96h)
CCc1ccc(C2CC(c3ccc(C)cc3)n3nc(N)nc3N2)cc1 (configuration not stated)	none (no result: Pf growth 48h, Pf growth 96h)
CCc1ccc(NC(=O)c2ccc(F)c(S(=O)(=O)N3CCC4(CC3)OCCO4)c2)cc1	HCMV inh -90 (no result: Pf growth 48h, HCV inh, Pf growth 96h)
CN(C)c1ccc(Nc2ncnc3sc4c(c23)CCCC4)cc1	HCMV inh -89.5 (no result: Pf growth 48h, HCV inh, Pf growth 96h)
O=C(C1CCC(Cn2c(=O)c3sccc3n(Cc3ccccc3)c2=O)CC1)N1CCOCC1 (configuration not stated)	none (no result: Pf growth 48h, HCV inh, Pf growth 96h)
CCc1ccc(C2CC(c3ccccc3)Nc3nc(N)nn32)cc1 (configuration not stated)	Pf growth 96h 1.9µM
